High-throughput results (PubChem)
NS1 function inh – influenza NS1 inhibition; Potency, µM (titrated, usually from 46.1 µM), inactives show at the top dose activity, positive = more growth; 0.4% of 270,000 active; AID 2326; calls by dose curve; also: potency is read from the fitted curve at half-maximal effect; actives are rising curves; nearly all actives have a fitted effect of over 50% in size
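OD600 was taken as the measure of yeast growth restored by compound in an NS1-expressing S. cerevisiae strain. Cells had been washed out of glucose medium and diluted 1:100 into galactose -URA medium, pH 6.0.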
Pf growth 48h – inhibits P. falciparum growth in the first generation, 48 h. AID 504832. P. falciparum luciferase growth in erythrocytes, 48 h. 5.9% of 310,000 active. Potency, µM (series often up to 28.7 µM), inactives show top-dose activity change, negative = inhibition, actives largely listed as inhibitors; also: potency is read from the fitted curve at half-maximal effect; % is scaled to controls: 0 for no effect and ±100 for the full control effect
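Luciferase-expressing parasites in RBCs, 2% Hct / 0.1% parasitemia final; RPMI 1640 + 0.5% Albumax; 37 C, 5% CO2, one generation; luminescence read-out, lower signal = inhibition.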
Pf growth 96h – P. falciparum growth inhibition at 96 hours | P. falciparum luciferase reporter growth, 96 h | Potency, µM (series often up to 28.7 µM), for the others: top-dose activity change, negative = inhibition, actives largely listed as inhibitors | 6.9% of 320,000 active | AID 504834; also: potency is read from the fitted curve at half-maximal effect; % is scaled to controls: 0 for no effect and ±100 for the full control effect
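Plates of compound plus infected erythrocytes (2% hematocrit, 0.05% parasitemia final) incubate 96 hours, 37 C, 5% CO2. Detection reagent added; reduced luminescence from the parasites' luciferase reporter flags inhibition.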
RE007 growth inh – less growth of the S. pombe RE007 Vpr strain; S. pombe RE007 Vpr strain, BacTiter-Glo ATP luminescence, 24 h; Potency, µM (top dose mostly 92.2 µM), for the others: top-dose activity change, negative = less growth, usual class: inhibitors; 0.21% of 360,000 active; AID 651644; active = well fitted falling curve with a large enough effect; inconclusive = small, poorly fitted or top-dose-only effect; inactive = no such curve, though single readings can be large or run the other way; also: potency is read from the fitted curve at half-maximal effect; % is scaled to controls: 0 for no effect and ±100 for the full control effect; nearly all actives have a fitted effect of over 50% in size
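Fission yeast RE007 carrying one integrated HIV-1 vpr copy, seeded at OD 0.01 in PMG+AL medium with 23 nL pinned compound. Grown 24 h at 30 degrees; viability read by BacTiter-Glo luminescence after 5 min.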
SARS PLpro yeast-1 – SARS-CoV PLP inhibition in yeast; S. cerevisiae expressing SARS-CoV PLpro, growth rescue; Potency, µM (top dose mostly 32.9 µM), for the others: at the highest dose activity, positive = growth rescue, hits mostly activators; 0.19% of 330,000 active; AID 485353; calls by dose curve; also: potency is read from the fitted curve at half-maximal effect; 0% is about no effect; nearly all actives have a fitted effect of over 55% in size
SARS PLpro yeast-2 – Rescues yeast growth by inhibiting SARS-CoV PLpro; shares compounds with SARS PLpro yeast-1; yeast expressing SARS-CoV PLpro, growth phenotype rescue; calls only; 19% of 1,000 active; AID 652038; call rule not given here
Starred values were filed as active, the others as inactive; i = inactive; ? = inconclusive; / = not tested or not shown; + = active, no number; [ ] = dose if it differs, or a comment. Most compounds without a hit are left out; they make up all but 9.5% or so of the library. Unless noted, calls follow the shape of the dose curve; as a rule, active = well fitted inhibition curve with a large enough effect; inconclusive = small, poorly fitted or top-dose-only effect, or another doubt; inactive = no such curve, though single readings can be large or run the other way.

SMILES	NS1 function inh	Pf growth 48h	Pf growth 96h	RE007 growth inh	SARS PLpro yeast-1	SARS PLpro yeast-2
O=C(c1cccc(C(F)(F)F)c1)N1CCN(CCc2ccccc2)CC1	-5.1%	?	25.4%	7.7%	2.6%	/
O=S(=O)(Nc1ccc(C(O)(C(F)(F)F)C(F)(F)F)cc1)c1cccc2ccccc12	/	/	/	4.8%	/	/
O=C(N/N=C/c1cc2ccccc2nc1Cl)/C(=C/c1cccs1)NC(=O)c1ccccc1	26.6%	/	6.4%	6.7%	?	i
N#Cc1c(N2CCN(C(=O)c3ccccc3Cl)CC2)nc(-c2ccccc2)c2c1CCCC2	27.1%	?	?	25.1%	3.55µM*	i
C/C(CC(=O)Nc1ccc(N(C)C)cc1)=N\NC(=O)Cc1csc(N)n1	?	?	44.6%	0.6%	17.8µM*	i
COc1ccc(CN2C(=O)CCCC2(C)c2nc3ccccc3[nH]2)cc1 (stereo not drawn)	/	/	/	-15.3%	/	/
O=C1/C(=C/c2cccs2)N=C(c2cccs2)N1Nc1ccccc1	7.9%	20.1%	/	49.8%	?	i
CCOc1cc(C)nc(NCc2ccccc2)n1	-10.7%	/	?	-5.2%	-4.7%	/
O=C(CN1CCCc2ccccc21)N/N=C/c1c(O)ccc2ccccc12	11.5%	?	?	4.8%	10µM*	i
CCOC(=O)CSc1nc2c(sc(=S)n2Cc2ccco2)c(=O)n1-c1ccccc1	?	?	?	14.7%	?	i
CCOc1ccc(CNC(=O)C2CCN(S(=O)(=O)c3ccc4c(c3)CCCC(=O)N4)CC2)cc1	2.7%	9.28µM*	9.28µM*	-1.9%	?	+
CC(C)Oc1ccc(/C=N/NC(N)=S)cc1	-6.1%	84.8%	-15.9%	9.9%	?	+
COc1cc(OC)c(NC(=O)CSc2nc3ccncc3[nH]2)cc1Cl	/	-1.4%	3.2%	/	0.8%	/
COc1cccc(/C=N/Nc2ncnc(Cl)c2N)c1O	-28.2%	1.65µM*	2.62µM*	13.3%	4.47µM*	i
O=C(N/N=C/c1cccnc1)c1ccc2ccccc2c1O	-25.5%	26.5%	-17.2%	-25.3%	/	/
S=c1[nH]nc(-c2ccccn2)n1/N=C/c1ccc(-c2ccccc2Br)o1	/	15.0%	28.7%	0.3%	-2.6%	/
COc1cccc(C(=O)CSc2nnc(-c3cc(OC)c(OC)c(OC)c3)o2)c1	1.3%	/	26.6%	-6.6%	?	?
Cc1nn(C)cc1/C=N/NC(=S)Nc1ccc(Cl)cc1Cl	7.8%	35.5%	-23.7%	-0.9%	?	+
C=CCc1cc(OC)ccc1OCCN(C)Cc1ccccc1	-1.7%	-2.3%	-13.7%[5.75 µM]	1.5%	?	i
COc1ccc(CCN(C)C(=O)C2CCN(C(=O)Nc3ccccc3)CC2)cc1OC	/	9.4%	3.1%	-0.9%	-3.1%	/
CCC1(c2ccccc2)NC(=S)N(c2cccc(C)c2C)N1 (stereo not drawn)	6.1%	-11.2%	-0.5%	-4.9%	3.16µM*	?
COc1cccc(CN(C)S(=O)(=O)c2ccccc2Br)c1	/	/	/	1.3%	20.6%	/
Cc1cccc(NC(=O)NCC(c2cccnc2)N2CCOCC2)c1 (stereo not drawn)	-0.2%	-3.1%	?	-0.5%	17.8µM*	i
Cc1ccccc1C(=O)Nc1ccc(C(=O)N/N=C/c2ccncc2)cc1	/	22.7%	26.8%	2.7%	4.7%	/
CCNC(=O)CN(c1ccccc1)S(=O)(=O)c1ccc(Cl)cc1	6.1%	/	-26.7%	-5.2%	?	?
SMILES	NS1 function inh	Pf growth 48h	Pf growth 96h	RE007 growth inh	SARS PLpro yeast-1	SARS PLpro yeast-2
COc1ccc(/C=C/C(=O)NC(=S)Nc2ccccc2)cc1OC	4.8%	15.3%	15.6%	0.7%	0.8%	/
C=C(C)Cn1c(SCC(=O)N/N=C/c2c(O)ccc3ccccc23)nc2ccccc2c1=O	18.0%	-0.5%	0.0%	0.2%	10µM*	+
CC(=O)NC(CC(=O)Nc1ccc(S(=O)(=O)NC2=NCCCCC2)cc1)c1ccccc1 (stereo not drawn)	/	-10.8%	-22.4%	2.6%	?	i
CCOc1ccc(NC(=O)CN(C)C(=O)c2c(C)nn(-c3ccc(F)cc3)c2Cl)cc1OCC	/	?	-1.1%	-1.6%	?	i
Cc1ccc(N(C(=O)c2ccc3c(c2)OCO3)C2C=CS(=O)(=O)C2)cc1C (stereo not drawn)	4.8%	-5.2%	-5.9%	-14.9%	/	i
Cc1cccc(NC(=O)COC(=O)CNC(=O)C2CCCCC2)c1	1.9%	/	42.7%	-2.5%	?	i
COc1ccc(-c2ccc(CCC(=O)O)n2CC(=O)Nc2ccccc2C)cc1	3.5%	14.8%[0.00184 µM]	?	3.5%	-2.9%	/
CC1CCCCN1S(=O)(=O)c1ccc(C(=O)Nc2nnc(C3=COCCO3)o2)cc1 (stereo not drawn)	7.5%	-8.3%	?	14.9%	0.1%	/
COc1ccccc1CNC(=O)c1cccc(N(C)C)c1	-9.7%	2.3%	/	?	-11.3%	/
O=S(=O)(NCCc1csc(-c2cccnc2)n1)c1ccc2c(c1)OCCO2	-12.0%	-3.5%	?	-1.0%	?	i
Cc1noc(C(=O)N2CC3(C)CC2CC(C)(C)C3)c1Cl (stereo not drawn)	?	/	?	5.4%	4.47µM*	i
C/C(CC(=O)NC1CCCCCC1)=N\NC(=O)c1cnccn1	-5.6%	7.8%	-14.2%	3.8%	3.55µM*	i
CC(C)NC(=O)C1C(c2ccc(C(F)(F)F)cc2)=Nc2ccccc2N1C(=O)c1cc2ccccc2[nH]1 (stereo not drawn)	/	/	/	-8.4%	/	/
Cc1cccc(NC(=O)CSCC(=O)Nc2sccc2C#N)c1	/	?	2.3%	-3.9%	2.4%	/
COc1ccc(N(CC(=O)Nc2cc(Cl)ccc2OC)S(=O)(=O)c2c(C)noc2C)cc1	-23.7%	10.4µM*	9.28µM*	-9.1%	?	+
COc1ccc(C(=O)Nc2ccc(Cl)c(S(=O)(=O)Nc3ccccc3OC)c2)cc1	27.9%	?	?	/	?	?
CC/C(CC(c1ccccc1)c1c(O)c2ccccc2oc1=O)=N\NC(N)=S (stereo not drawn)	-3.7%	-15.5%	?	10.9%	12.6µM*	i
Nc1ccc2oc(-c3ccccc3Cl)nc2c1	?	82.7%	31.8%	?	14.1µM*	i
O=C(CN(c1ccccc1Cl)S(=O)(=O)c1ccccc1)NC1CC2CCC1C2 (stereo not drawn)	/	/	/	7.9%	/	/
CCOC(=O)/C(C#N)=C/Nc1ccccc1NS(=O)(=O)c1cccc(C(C)=O)c1	/	?	?	-9.6%	0.9%	/
O=C(c1ccc(Cl)c([N+](=O)[O-])c1)N1CCN(Cc2ccc3c(c2)OCO3)CC1	2.7%	7.4%	-26.4%	-11.0%	0.3%	/
